Assay results reported in PubChem BioAssay AID1347076 (National Center for Advancing Translational Sciences (NCATS), 2019).
Screen size: about 400,000 compounds; about 13,000 (3.2%) were called active. A call without a number means that no potency is given here. Roughly 18% stayed inconclusive and do not appear here. The sample holds actives, similar compounds and a random draw of the others, so the mix is not that of the screen. The call rests on the fitted dose curve; in most records, active means well fitted cell-killing curve with a large enough effect; inconclusive means small, poorly fitted or top-dose-only effect, or effect the other way; inactive means flat fitted curve, though single readings scatter.

test: qHTS assay for MDR1-selective chemotherapeutics: Primary screen using the drug-selected MDR subline cells KB-V1; settings: KB-V1 MDR cells viability, CellTiter-Glo, 72 h; series mostly up to 46.1 µM; further: nearly all actives have a fitted effect of over 60% in size
Description: A prime difficulty in effectively treating cancer is the development of cellular resistance to multiple structurally unrelated anticancer drugs, a phenomenon known as multidrug resistance (MDR). […] Numerous strategies to overcome P-gp-mediated MDR have been explored, including the design of drugs that evade recognition and efflux, and development of inhibitors to block efflux and restore drug accumulation. […] An alternative approach is to exploit resistance by identifying drugs that target MDR cells over the non-resistant parental cells from which they were selected. […] The development of MDR1-selective agents represents a new strategy for resolving multidrug resistance, as it remains a long-standing clinical challenge for cancer chemotherapy.
Our goal is to identify compounds that selectively kill P-gp-expressing MDR cells. We will identify MDR1-selective compounds by comparing toxicity of compounds in the screening library against parental, drug-naive (KB-3-1) adenocarcinoma cells as well as their drug-selected MDR sub-line (KB-V1). The differential toxicity of compounds against these two cell lines will be used to identify MDR1-selective compounds, whose cytotoxicity is potentiated, rather than diminished, by P-gp expression. This assay will be utilized to conduct a quantitative high-throughput screen (qHTS) in collaboration with the NIH Chemical Genomics Center to identify selective agents, and probe hits arising from the screen will be validated using secondary assays and characterized through a well-established follow-up research program. This screen was run against the entire NCGC library collection of about 400,000 compounds.
NIH Molecular Libraries Probe Production Network [MLPCN]
NIH Chemical Genomics Center [NCGC]
PI: Michael Gottesman, National Cancer Institute, NIH
Briefly, 5 microL of media containing either KB-V1 cells (columns 1-2, 4-48) are dispensed into Greiner white, treated solid-bottom 1536-well assay plates (media-only control is added to column 3). Compounds are then transferred via Kalypsys pin tool equipped with 1536-pin array (10 nL slotted pins, V&P Scientific, San Diego, CA). Following addition of compound, the plates are incubated at 37 degrees C for 72 hours. CellTiter-Glo (2.5 µL/well) is then added, and the plates are read in a ViewLux reader (Perkin-Elmer, clear luminescence filter, 1 second exposure, 1x binning) following a 10 minute incubation. All cells are dispensed in DMEM phenol-red free media containing 10% FBS.
Library plates were screened starting from the lowest and proceeding to the highest concentration. Vehicle-only plates, with DMSO being pin-transferred to columns 5-48, will be inserted uniformly at the beginning and the end of each library in order to monitor and record any shifts in the background, which can be affected by reagent dispensers or loss in enzyme activity over time. Screening data will be corrected, normalized, and concentration-effect relationships will be derived by using publicly-available NCGC, NCATS curve fitting algorithms (http://ncgc.nih.gov/pub/openhts).
Potency means the concentration at half of the fitted maximal effect.

| Compound | Potency |
| --- | --- |
| N#Cc1c(Cl)c(Cl)c(Cl)c(C#N)c1Cl | inactive |
| O=C(N/N=C/c1c(O)n(Cc2ccccc2)c(=O)[nH]c1=O)c1ccccc1 | inactive |
| C[C@]12CCC3C(CC[C@H]4[C@H](O)[C@H](O)CC[C@]34C)C1CC[C@@H]2O (stereo partly specified) | inactive |
| OCC#CC[N+]1(CC#Cc2ccccc2)CCCC1 | inactive |
| COC(=O)C(O)(c1ccc(NC(=O)c2ccco2)c(OC)c1)C(F)(F)F (stereo unspecified) | inactive |
| Cc1ccc(OC(=O)N(C)C[C@@H]2OCc3cnnn3CCCC(=O)N([C@H](C)CO)C[C@@H]2C)cc1 | inactive |
| CC1C2Cn3c(nc4ccccc43)C1N(C)O2 (stereo unspecified) | inactive |
| COc1ccc(C2C=C(C)Oc3c2c(=O)oc2ccccc32)cc1OC (stereo unspecified) | inactive |
| C[C@H]1CN([C@@H](C)CO)C(=O)CCCn2nncc2CO[C@H]1CN(C)C(=O)Oc1cccc2ccccc12 | inactive |
| Cc1ccc(Cn2nnnc2CN2CCC(n3nnc4ccccc43)CC2)cc1 | 5.8 µM (active) |
| CCCCCn1c(=O)c(C(=O)NCc2ccccc2)c(O)c2ccccc21 | inactive |
| Cc1ccc(-c2cc(C(=O)N3CCC4(CC3)OCCO4)no2)cc1 | inactive |
| C[C@]12CCC3C(CC[C@H]4[C@H](O)[C@H](O)CC[C@]34C)C1CCC2=O (stereo partly specified) | inactive |
| CC(=O)OC1C2(CC3N4C(=O)C5(CO)SSC4(CC31O)C(=O)N5C)OC(C)C(C)(C)C2=O (stereo unspecified) | 2.31 µM (active) |
| CCCOC(=O)C1C2c3ccccc3C(c3ccccc32)C1C(=O)O (stereo unspecified) | inactive |
| Cc1c(Oc2cc(NN3CCCCC3)c([N+](=O)[O-])cc2[N+](=O)[O-])cccc1[N+](=O)[O-] | inactive |
| O=c1[nH]c2ccccc2n1C1CCN(C(c2ccccc2)c2nnnn2Cc2ccccc2)CC1 (stereo unspecified) | 18.4 µM (active) |
| CC12CCC(O)CC1CCC1C2CCC2(C)C(C(=O)CC(O)C(F)(F)F)CCC12 (stereo unspecified) | 23.1 µM (active) |
| CCCCCCN=C(CC)c1c(O)n(CCCC)c(=O)[nH]c1=O | 5.17 µM (active) |
| O=P(OC1=CCCCC1)(c1ccccc1)c1ccccc1 | inactive |
| CN(C)CCCN=Cc1c(O)n(Cc2ccco2)c(=O)[nH]c1=O | inactive |
| CC=C(C)C(=O)OC1CCN2CC=C(COC(=O)C(O)(C(C)OC)C(C)(C)O)C12 (stereo unspecified) | inactive |
| N[C@@H](Cc1c[nH]c2ccccc12)c1nnc(SCc2c(F)cccc2Cl)o1 | 18.4 µM (active) |
| CC(=O)Nc1ccccc1C(=O)OCC(=O)c1cccc2ccccc12 | inactive |
| c1ccc(N2Cc3ccccc3-n3nncc3C2)nc1 | inactive |
| CCCCCn1c(=O)c(C(=O)NCc2ccccn2)c(O)c2ccccc21 | 14.6 µM (active) |

| Compound | Potency |
| --- | --- |
| C[C@]12CCCCC1=CC(=O)C1C2CC[C@@]2(C)C1C[C@@H](F)[C@@H]2O (stereo partly specified) | inactive |
| COC(=O)C1=C(c2ccc(F)cc2OCc2ccccc2)C[C@@H]2CC[C@H]1N2C(=O)NCc1ccc(OC)c(OC)c1 | inactive |
| CC(Cc1ccccc1)NC=O (stereo unspecified) | inactive |
| O=C1NC(=O)C(Cc2ccccc2)C(=O)N1 | inactive |
| CCC1(CC(C)c2ccccc2)C(=O)NC(=O)NC1=O (stereo unspecified) | inactive |
| c1cc2c(c(NC3=NCCCS3)c1)CCCC2 | inactive |
| ClC(Cl)(Cl)c1ccccc1 | inactive |
| Cc1ccc(S(=O)(=O)N(C)c2ccc(C(=O)NCC3(N(C)C)CCCCC3)cc2)cc1 | inactive |
| COC(=O)C1=C(c2ccc(OCc3ccccc3)cc2)C[C@@H]2CC[C@H]1N2C(=O)NCc1cccc(F)c1 | 7.31 µM (active) |
| Cc1ccc(C(C)C)c(OCC(=O)N2CCN(CC(=O)N3CCOCC3)CC2)c1 | inactive |
| CCC(C)n1c(O)c(/C=N/Nc2nc3c(c(=O)n(C)c(=O)n3C)n2C)c(=O)[nH]c1=S (stereo unspecified) | inactive |
| CC(CC(C#N)(c1ccccc1)c1ccccc1)N1CCCCC1 (stereo unspecified) | inactive |
| CCOC(=O)C1(c2ccccc2)CCN(CC(O)c2ccc(NC(C)=O)cc2)CC1 (stereo unspecified) | inactive |
| COc1cc(C(=O)N2Cc3ccc(Br)cc3-n3nncc3C2)cc(OC)c1OC | inactive |
| Oc1ccc2c3c1OC1[C@H](O)CC[C@@]4(O)[C@@H](C2)N(CC2CC2)CC[C@]314 (stereo partly specified) | inactive |
| CCOC(=O)c1c(-c2ccccc2)oc2ccc(OC(=O)N(C)C)cc12 | 16.4 µM (active) |
| COc1ccc(-n2nnnc2C(c2cccc3ccccc23)N2CCC(n3c(=O)[nH]c4ccccc43)CC2)cc1 (stereo unspecified) | inactive |
| O=C(Nc1ccc(Cl)cc1C(=O)c1ccccc1)c1cc(Cl)cc(Cl)c1 | inactive |
| O=C(c1ccccc1[N+](=O)[O-])N1CCC2(CC1)OCCO2 | inactive |
| O=[N+]([O-])c1cnc2ccc3ccccc3c2c1 | inactive |
| COC(=O)C1=C(c2ccc(OCc3ccccc3)cc2)C[C@@H]2CC[C@H]1N2C(=O)NCc1ccc(Cl)cc1 | 14.6 µM (active) |
| Cc1ncoc1C(=O)NCC1=C(c2cccc3ccccc23)C[C@@H]2CC[C@H]1N2Cc1ccco1 | inactive |
| CCOC(=O)CNC(=O)N1Cc2cc(N3CCCCC3)ccc2-n2nncc2C1 | inactive |
| C[N+]12CN3CN(CN(C3)C1)C2 | inactive |
| O=c1c2ccccc2nc(CBr)n1-c1ccc(Cl)cc1 | inactive |
